# Data as given in PMC4336329 (PLoS ONE, 2015).
# Among all 310,000 compounds or so, about 2,200 (0.71%) showed an effect of 50% or more. Effects have a minus sign here. Many of the other results were omitted from the sample, so strong results are more common in it than they were.
# Biological target: human ether-à-go-go-related gene (hERG) potassium channel (human, UniProt Q12809)
# Assay: primary screen, population patch clamp on CHO cells stably expressing hERG; higher = less effect of the substance
# Chain of human ether-à-go-go-related gene (hERG) potassium channel (Q12809 whole entry, looked up): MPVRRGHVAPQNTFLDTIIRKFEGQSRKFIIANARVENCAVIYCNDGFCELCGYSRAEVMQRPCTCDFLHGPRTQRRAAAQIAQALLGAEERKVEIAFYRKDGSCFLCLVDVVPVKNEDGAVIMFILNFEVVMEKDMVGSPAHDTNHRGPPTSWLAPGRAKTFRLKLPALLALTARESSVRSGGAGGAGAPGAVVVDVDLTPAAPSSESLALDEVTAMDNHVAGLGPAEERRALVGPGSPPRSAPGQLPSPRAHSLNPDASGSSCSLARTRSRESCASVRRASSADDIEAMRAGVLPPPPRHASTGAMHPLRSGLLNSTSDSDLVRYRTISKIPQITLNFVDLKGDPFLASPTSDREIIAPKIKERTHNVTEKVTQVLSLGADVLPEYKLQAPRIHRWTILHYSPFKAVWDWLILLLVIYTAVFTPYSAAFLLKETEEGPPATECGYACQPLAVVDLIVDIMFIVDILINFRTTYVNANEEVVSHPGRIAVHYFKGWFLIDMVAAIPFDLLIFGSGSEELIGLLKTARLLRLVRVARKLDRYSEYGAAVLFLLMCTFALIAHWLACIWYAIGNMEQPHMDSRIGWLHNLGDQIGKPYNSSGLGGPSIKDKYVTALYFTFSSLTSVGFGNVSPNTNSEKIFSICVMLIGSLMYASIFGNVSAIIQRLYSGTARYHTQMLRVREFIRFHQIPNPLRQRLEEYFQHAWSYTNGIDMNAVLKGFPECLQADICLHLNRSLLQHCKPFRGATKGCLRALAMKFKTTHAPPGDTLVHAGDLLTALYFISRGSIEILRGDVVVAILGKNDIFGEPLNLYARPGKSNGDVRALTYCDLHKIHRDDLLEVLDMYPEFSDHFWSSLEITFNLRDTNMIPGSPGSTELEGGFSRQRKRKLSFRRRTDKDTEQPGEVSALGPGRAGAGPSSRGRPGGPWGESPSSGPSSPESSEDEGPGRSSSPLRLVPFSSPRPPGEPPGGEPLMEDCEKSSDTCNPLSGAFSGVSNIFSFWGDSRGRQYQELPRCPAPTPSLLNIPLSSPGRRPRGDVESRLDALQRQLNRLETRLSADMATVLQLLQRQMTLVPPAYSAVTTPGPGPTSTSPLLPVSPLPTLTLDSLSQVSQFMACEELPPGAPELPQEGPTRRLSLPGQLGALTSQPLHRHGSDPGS
row,Compound,"hERG current change (%, negative = inhibition) at 1uM [%]"
1,CC(=O)N1CCOc2ccc(S(=O)(=O)Nc3ccc(C)cn3)cc21,4.68
2,COc1ccc(NC(C)=O)cc1S(=O)(=O)N1CCN(C/C=C/c2ccccc2)CC1,-48.1
3,CCCCN(C)CCCNC(=O)C1CCC(CNS(=O)(=O)c2c(C)cc(C)cc2C)CC1 (stereo not shown),-76.3
4,CC1Cn2c(nnc2C23CC4CC(CC(C4)C2)C3)S1 (stereo not shown),7.65
5,O=C1/C(=C2\C(=O)N(Cc3ccc(F)cc3)c3ccccc32)SC(=S)N1CCS(=O)(=O)O,10.6
6,COc1ccc(S(=O)(=O)N2CCCC(N(C)CCc3ccccc3)C2)cc1OC (stereo not shown),-26.5
7,Cc1sc2nc(CN3CCOCC3)nc(NS(=O)(=O)c3ccc4c(c3)OCCO4)c2c1C,13.1
8,N=c1c2c(-c3ccccc3)c(-c3ccccc3)oc2ncn1Cc1ccco1,9.94
9,CCCn1c(N2CCN(CC(=O)NCc3cccs3)CC2)nc2ccccc21,-62.7
10,O=C(Nc1c(C(=O)N2CCOCC2)oc2ccccc12)c1cccc([N+](=O)[O-])c1,11.4
11,COc1ccc(CCN2CC(C(=O)O)CC2=O)cc1OC (stereo not shown),2.95
12,CCc1ccc(C(=O)OCC(=O)Nc2cccc(S(=O)(=O)NC3=NCCCCC3)c2)cc1,7.29
13,Cc1cccn2c(=O)c3cc(C(=O)NCCN4CCOCC4)c(=N)n(CCc4ccccc4)c3nc12,-71.8
14,COc1cc(/C=C2/SC(=S)N(CC(=O)O)C2=O)ccc1OC(=O)c1ccco1,7.62
15,CCCCCCOc1ccc(CN2CCN(C)CC2)cc1,-0.56
16,O=C1C2CCCCN2C(=O)N1CCCCN1CCN(c2ccc([N+](=O)[O-])cc2)CC1 (stereo not shown),-80.7
17,CC(C)CC(=O)Nc1ccc(C(=O)NNC(=O)C(c2ccccc2)c2ccccc2)cc1,12.2
18,Cc1cc(C(=O)NC2CCCc3c2cnn3-c2ccc(C)c(C)c2)no1 (stereo not shown),1.86
19,Cc1ccccc1OCC(O)CN1CCN(C)CC1.Cl (stereo not shown),5.66
20,CCCCCCCC(=O)Nc1ccc(C(=O)N/N=C/c2cccc([N+](=O)[O-])c2)cc1,12.6
21,CCN(C(=O)CSc1nnnn1-c1ccccc1)c1c(N)n(Cc2ccccc2)c(=O)[nH]c1=O,15.9
22,CCOC(=O)N1CCN(CC(=O)Nc2ccc(C)cc2)CC1,6.17

row,Compound,"hERG current change (%, negative = inhibition) at 1uM [%]"
1,Cc1ccc(CNC(=O)N2CCN(c3ccc(C)cc3)CC2)cc1,14.1
2,CCn1c(CN2CCN(Cc3ccc(C)cc3)C(CCO)C2)nc2ccccc21 (stereo not shown),-50.5
3,CCOC(=O)COc1ccc(N)cc1CC(NC(C)=O)(C(=O)OCC)C(=O)OCC,-69.6
4,CCCn1c(SCC(=O)N2CCN(c3ccccc3)CC2)nc2ccccc2c1=O,-4.8
5,Cc1ccc(S(=O)(=O)NCC2CCC(C(=O)N3CCN(C)CC3)CC2)cc1 (stereo not shown),22.1
6,Cl.O.Oc1ccc2c3c1O[C@H]1c4[nH]c5ccccc5c4C[C@@]4(O)C(C2)N(CC2CC2)CC[C@]314,-16.4
7,O=C(CSc1nc2ccccc2c(=O)n1CC1CCCO1)NCc1ccc2c(c1)OCO2 (stereo not shown),9.71
8,CC(Cc1ccccc1Sc1ccc(O)cc1)N(C)C.CCO.Cl (stereo not shown),-73.1
9,O=C1c2ccc3c4c(ccc(c24)C(=O)N1NC(=O)C(F)(F)F)CC3,10.1
10,O=C(O)CC(NC(=S)NCc1ccccc1)C(=O)O (stereo not shown),-7.52
11,CCCCNC(=O)COC(=O)c1ccc(C)c(NC(=O)c2ccco2)c1,11.3
12,O=C(NN=C1C2CC3CC(C2)CC1C3)c1ccncc1,-0.112
13,Cc1ccccc1-c1noc(CCC(=O)NCCc2ccccc2)n1,10.4
14,Cc1ccc(C)c(N(C(=O)CNC(=O)c2ccco2)C(C(=O)NC2CCCCC2)c2ccncc2)c1 (stereo not shown),7.2
15,CCC(=O)c1ccc(OCC(=O)OCC(=O)NC2CCCC2)cc1,14.5
16,CCN(CC)C(=O)Cn1cc(S(=O)(=O)CC(=O)N2CCOCC2)c2ccccc21,7.45
17,COc1ccc2[nH]cc(CCNC(=O)CCC3CCCCC3)c2c1,1.77
18,O=C(c1ccncc1)N1CCCC(N2CCN(c3ccc(F)cc3)CC2)C1 (stereo not shown),-19.9
19,COc1ccc(CC2(CO)CCN(Cc3cccc4nccnc34)CC2)cc1,-53
20,c1ccc(Nc2nn[nH]n2)cc1,10.1
21,CSc1nc(C)c2c(n1)N(c1ccc(F)cc1)CC2,20.1
22,CCc1cc(C(c2ccc(F)cc2)N2CCOCC2)c(NC(=O)c2ccccc2)s1 (stereo not shown),11.2

row,Compound,"hERG current change (%, negative = inhibition) at 1uM [%]"
1,CCC(=O)N1CCN(c2ccccc2NC(=O)Cc2ccc(Cl)cc2)CC1,-41.5
2,O=C(c1ccco1)N1CCN(c2nc3ccsc3c(=O)s2)CC1,-74.5
3,COc1ccc(N2C(=O)CC(N3CCN(C4CCc5ccccc5C4)CC3)C2=O)cc1 (stereo not shown),-37.7
4,Cc1csc(NC(=O)C2=NN(c3ccccc3)C(=O)CC2)n1,9.03
5,CCOC(=O)c1sc2nc(C)nc(N3CCCCC3C)c2c1C (stereo not shown),-5.1
6,Cc1ccc(S(=O)(=O)N(CC(=O)O)Cc2ccccc2F)cc1,6.83
7,O=C(Nc1nc(-c2ccc3c(c2)OCCO3)cs1)C1CCCC1,8.23
8,N/C(=N\OC(=O)CCC1CCCCC1)c1cccc([N+](=O)[O-])c1,3.64
9,OCC1(CCOc2ccccc2)CCN(Cc2cn[nH]c2-c2ccc(F)cc2)CC1,-46.3
10,COc1ccccc1N/C(N)=N/c1nc(C)cc(C)n1,-2.38
11,CCOc1ccc(Nc2nc(N)nc(CCl)n2)cc1,7.02
12,Cc1ccc(N2CC(C(=O)Nc3ccc(S(=O)(=O)N4CCOCC4)cc3)CC2=O)cc1Cl (stereo not shown),7.84
13,O=C(C1=C(O)C(=O)N(CCCN2CCOCC2)C1c1ccc(Cl)cc1)c1cc2ccccc2o1 (stereo not shown),15.8
14,Cc1nc2c(ccc3nc(NC(=O)c4ccc5c(c4)OCCO5)sc32)s1,-86.6
15,CCOc1ccc2nc(N3CCC(C(=O)N4CCN(C5CCCCC5)CC4)CC3)sc2c1,-8.64
16,Cc1ccc(CN2CCN(Cc3nc(C(C)C)cs3)CC2CCO)cc1 (stereo not shown),-50.8
17,Cc1cc2oc(=O)cc(CN3CCN(C/C=C/c4ccccc4)CC3)c2cc1O,-67.8
18,Cc1nc(C)c(C(=O)Nc2nc3c(C)cccc3s2)o1,-4.12
19,COc1ccc(OC)c(NC(=O)c2cccc(N3C(=O)C4C5CCC(C5)C4C3=O)c2)c1 (stereo not shown),2.22
20,COc1ccc(C(=O)N2CCN(c3ccccn3)CC2)cc1,6.53
21,CC(C)c1ccccc1OS(N)(=O)=O,4.02
22,Cc1ccc(OCC(=O)N2CCCC(N3CCN(c4ccc(F)cc4)CC3)C2)cc1 (stereo not shown),-90.2

row,Compound,"hERG current change (%, negative = inhibition) at 1uM [%]"
1,COc1cc(O)c(C(CCN2CCOCC2)c2ccc3c(c2)OCO3)c(OC)c1 (stereo not shown),-45.7
2,Cc1cc(C(=O)Nc2ccc(C(=O)O)cc2)c(-c2ccccc2)o1,-3.53
3,CCOC(=O)N1CCN(CCC(=O)Nc2ccc(OC)cc2OC)CC1,3.55
4,CC(C)(C)NC(=O)CSCc1ccc(Br)cc1,1.24
5,CC(Oc1ccc(Br)cc1)C(=O)NC1CCN(Cc2ccccc2)CC1 (stereo not shown),-59.6
6,COc1ccc(/C=C2\Oc3cc(OC(=O)N4CCOCC4)ccc3C2=O)cc1,3.7
7,CC[C@@H]1CN(C)[C@H]2Cc3c([nH]c4ccccc34)C(=O)C[C@@H]1[C@@H]2C(=O)OC,11.8
8,NC(=NCCc1ccc(Cl)cc1)NS(=O)(=O)c1ccccc1,9.74
9,CCCc1[nH]n(-c2nc3ccccc3s2)c(=O)c1C=NCCN1CCOCC1,-4.58
10,C=CCc1ccc(OCC(O)CN2CCN(c3ccccc3)CC2)c(OC)c1.Cl (stereo not shown),-33.7
11,O=C(CCC(=O)N1CCOc2ccc(Cl)cc21)NCCCN1CCC(Cc2ccccc2)CC1,-64.7
12,O=C(Cc1ccc(Br)cc1)Nc1cccc(-c2cn3c(n2)SCC3)c1,12.2
13,CCCCOc1ccc(C2=CSC3=NCCN23)cc1[N+](=O)[O-],-52.1
14,COc1ccc(CCC(C)NCCc2ccc(Cl)cc2Cl)cc1 (stereo not shown),-50.1
15,CCC(C)n1c(=N)c(C#N)cc2c(=O)n3cccc(C)c3nc21 (stereo not shown),-16.6
16,Cc1cccc(-c2c3c(=O)n(C)c(=O)n(C)c3cn2-c2ccc(O)cc2)c1,13.8
17,CCOc1cccc(CN2CCC(n3nccc3NC(=O)c3ccc4c(c3)OCO4)CC2)c1,-1.26
18,CSc1ccc(/C=C(/NC(=O)c2ccccc2)C(=O)NCCN2CCOCC2)cc1,-10.3
19,CCn1cc(CN2CCC(C(=O)Nc3cccc(-c4cccc(F)c4)c3)CC2)cn1,-29.2
